Results as given in PubChem BioAssay AID1626 (SRMLSC, 2009).
About 2,000 (0.91%) of roughly 220,000 compounds were called active. Roughly 2% stayed inconclusive and do not appear here. Only a sample is shown. Entries with a potency or affinity are not part of this list. A number with no mark means an inactive call. No stated cut-off is given here; in the data, inconclusive means inhibition above about 80% without an active follow-up result; inactive means below that; test concentration not stated here.

Assay: M. tuberculosis H37Rv growth inhibitors, H37Rv strain (AID 1626);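 further: bacteria incubated seven days before Alamar blue readout; 0% = bacteria only wells and 100% = bacteria with antibiotic wells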
Details: active compounds read high, concentration not given here

| Structure (SMILES) | inhibition [%] |
| --- | --- |
| CCOC(=O)c1ccc(-c2ccc(/C=N/NC(=O)CN(c3ccccc3Cl)S(C)(=O)=O)o2)cc1 | 6.39 |
| NNC(=O)c1cnn(-c2ccccc2)c1-n1cccc1 | -3.69 |
| Cc1ccc(NC(=O)C(=O)NCc2ccc(/C=C(/C#N)C(=O)NCc3cccnc3)o2)cc1C | 0.05 |
| CCOC(=O)N1CCN(C(=O)CSCC(=O)N=c2sc3ccccc3n2C)CC1 | -1.11 |
| CCOC(=O)Cc1nc2ccccc2[nH]1 | -10.4 |
| CCCOC(=O)c1ccc(NC(=O)CC(C)(C)C)cc1 | -1.14 |
| CC1CCC/C(=C\Nc2ccc(O)cc2)C1=O (configuration not stated) | -13 |
| CC1CCC/C(=C\Nc2ccc(C(=O)O)cc2)C1=O (configuration not stated) | -6.3 |
| CCOC(=O)c1ccc(NCc2nc3ccccc3n2C)cc1 | 51.7 |
| CCOC(=O)c1ccc(NC(=O)COC)cc1 | 79.3 |
| CCOC(=O)c1ccc(NC(=O)c2cc(F)c(F)cc2Cl)cc1 | 2.44 |
| CCOC(=O)c1ccc(NC(=O)Nc2ccc(Cl)cn2)cc1 | -5.47 |
| Cc1ccc(Nc2nc(C(=O)N3CCC(C(=O)N4CCN(C)CC4)CC3)cs2)cc1 | -9.19 |
| O=C(NCC1CCCO1)c1sc2cc(Cl)ccc2c1Cl (configuration not stated) | 10.4 |
| CCN1CCN(C(=O)c2nn(-c3ccc(C)cc3)c(=O)c3c2c2ccccc2n3C)CC1 | 1.02 |
| CC(=O)c1c(C)[nH]c(C(=O)CSc2nnc(-c3ccccc3)n2Cc2ccc3c(c2)OCO3)c1C | 0.21 |
| CN1CCC(N2CCN(c3cccc(C(F)(F)F)c3)CC2)CC1 | -9.94 |
| S=c1[nH]nc(Cc2ccccc2)n1-c1ccc(Cl)cc1 | -10.8 |
| NNc1nc2ccc(Cl)cc2s1 | 52.6 |
| Cn1c(=O)c2c(nc(N/N=C/c3cccs3)n2Cc2ccccc2)n(C)c1=O | 3.67 |
| CCOC(=O)c1ccc(NC(=O)CNC(=O)C2CCCCC2)cc1 | -1.48 |
| O=c1[nH]c(Nc2ccc(F)cc2)cc2ccccc12 | 3.27 |
| O=c1[nH]c(Nc2ccccc2)cc2ccccc12 | -8.22 |
| CCCOC(=O)c1ccc(NC(=O)C(CC)CC)cc1 | 0.89 |
| CCOC(=O)c1ccc(NC(=O)COc2ccccc2CNCCO)cc1 | 91.9 |
| CCOC(=O)c1ccc(NC(=O)COc2ccccc2CNC2CCCC2)cc1 | 11.1 |

| Structure (SMILES) | inhibition [%] |
| --- | --- |
| CCOC(=O)c1ccc(NC(=O)C2CCN(S(=O)(=O)CC)CC2)cc1 | 51.8 |
| CCOC(=O)c1ccc(NC(=O)CCC(=O)OC)cc1 | 72.2 |
| COc1ccccc1NC(=O)CCC(=O)N/N=C(/C)c1ccc(C)cc1 | 0.52 |
| O=C(N/N=C/c1ccccn1)C(=O)N1CCCCCC1 | -1.83 |
| O=C(CSc1ncccn1)N1CCCc2ccccc21 | -8.67 |
| CCCCN(C(=O)c1c(C)[nH]c(C(=O)OCC)c1C)c1ccccc1 | -3.19 |
| COc1ccc(-n2c(=O)c3ccccc3n(CC(=O)c3ccccc3)c2=O)cc1OC | -3.99 |
| C/C(=N\NC(=O)C1CC1(C)c1ccccc1)c1ccco1 (configuration not stated) | 5.62 |
| Cn1ncc(C#N)c1NC(=O)c1nn2cccnc2c1Cl | 6.92 |
| Cc1ccc(C(=O)OCC(=O)NCC(F)(F)F)cc1C | 9.6 |
| O=C(CC1C(=O)NCCN1CC1CCCCC1)NCCc1ccc(F)cc1 (configuration not stated) | -4.2 |
| CCOC(=O)c1ccc(NC(=O)CN2C(=O)CCC2=O)cc1 | -7.66 |
| CCOC(=O)c1ccc(NS(C)(=O)=O)cc1 | -0.25 |
| CC(=O)c1cccc(NC(=O)Cc2coc3cc4c(cc23)CCC4)c1 | 6.34 |
| CCOC(=O)c1ccc(NC(=O)CNC(=O)C23CC4CC(CC(C4)C2)C3)cc1 | -2.81 |
| COC(=O)Cc1ccc(NC(=O)c2ccc(C(C)(C)C)cc2)cc1 | 6.95 |
| Cc1ccc(C)c(NC(=O)Cc2coc3cc4c(cc23)CCC4)c1 | 9.72 |
| CCOC(=O)Cc1ccc(NC(=O)c2ccccc2Br)cc1 | 7.37 |
| CCOC(=O)c1ccc(NC(=O)CN2C(=O)CNC2=O)cc1 | -6.17 |
| O=S(=O)(Cc1ccccc1)Cc1cnc(Cl)s1 | 4.1 |
| CCCOCCc1nnc(N)s1 | 1.89 |
| Cc1cccc(OCCSc2cc(C)nc(N)n2)c1 | 6.69 |
| Cc1[nH]c2ccccc2c1/C=C/C(=O)c1ccncc1 | 6.67 |
| COc1ccc(/C=C/C(=O)c2ccncc2)c2ccccc12 | 76 |
| O=C(/C=C/c1ccc2c(c1)OCO2)Nc1cccnc1 | 8.75 |
| CCCCN(CCNP(=O)(OCC)OCC)CP(=O)(OCC)OCC | -3.59 |

| Structure (SMILES) | inhibition [%] |
| --- | --- |
| COc1ccc2nc(N)sc2c1 | 42 |
| Nc1nc2ccc(O)cc2s1 | -4.72 |
| O=C(O)CSC1=NC(=Nc2cccc(Cl)c2)C2(CCCCC2)N1c1ccccc1 | 5.37 |
| O=C(NC1CC1)C1=C[C@@H](c2ccccc2)C[C@@H](OCc2ccc(CO)cc2)O1 | -10.6 |
| COc1ccccc1N1CCN(c2nc3ccccn3c(=O)c2C=O)CC1 | -13.2 |
| C=CCNc1oc(-c2cccs2)nc1C#N | -10.7 |
| N#Cc1nc(-c2cccs2)oc1NCc1ccccc1 | 6.94 |
| CCOC(=O)C1(Cc2ccccc2)CCN(Cc2ccc(COC)o2)CC1 | 8.15 |
| Cc1cccc(NC(=O)CSc2nnc(-c3ccncc3)n2C)c1 | -2.48 |
| COC(=O)c1ccc(N)c(N=CC2=C(O)CC(C)(C)CC2=O)c1 | 99.2 |
| CCOCCSC1=C(C#N)C(c2cccs2)C(C(C)=O)=C(C)N1 (configuration not stated) | -2.87 |
| CCSC1=C(C#N)C(c2cccs2)C(C(=O)OC)=C(C)N1 (configuration not stated) | -5.12 |
| Cc1nc2cc(NC(=O)CCS(=O)(=O)c3ccccc3)ccc2s1 | -0.27 |
| Cc1ccccc1Oc1ncnc(N)c1[N+](=O)[O-] | -1.2 |
| Nc1ncnc(Oc2ccccc2F)c1[N+](=O)[O-] | 7.09 |
| COc1ccc(NC(=O)C(=O)NCCN2CCN(C(=O)c3ccco3)CC2)cc1 | 4.1 |
| O=C(Cc1cccs1)Nc1ccc(-c2nc3ccccc3[nH]2)cc1 | 1.13 |
| O=C(COc1ccccc1)Nc1cccc(-c2nc3cc4ccccc4cc3[nH]2)c1 | 55.3 |
| O=C(Nc1cccc([N+](=O)[O-])c1)N1CCN(c2ccccc2)CC1 | -7.11 |
| CC(=O)c1ccc(NC(=O)N2CCN(c3ccc(C)cc3)C(C)C2)cc1 (configuration not stated) | 0.07 |
| Cc1ccc(NC(=S)NCc2ccccc2)cc1S(=O)(=O)N1CCCCC1 | -3.09 |
| CCCn1cnc2c(N)c(C)c(C)cc21 | -8.86 |
| Cc1cc2c(ncn2Cc2ccccc2)c(N)c1C | 1.64 |
| N#C/C(=N\Nc1c(Cl)cccc1Cl)C(=O)NN | 0.65 |
| O=[N+]([O-])c1cc(/C=N\Nc2nc(-c3ccccc3)cs2)ccc1O | -2.52 |
| O=C(Nc1ccccc1Cl)Nc1ccccc1Cl | -9.3 |

| Structure (SMILES) | inhibition [%] |
| --- | --- |
| O=C(Nc1ccccc1Cl)Oc1ccc(Cl)cc1Cl | -3.15 |
| Cn1c(NC(=O)C2CC2)cc(=O)n(C)c1=O | 5.07 |
| O=c1oc(/C=C/c2ccccc2)nc2sc3c(c12)CCC3 | -3.48 |
| CCn1c(/C=C/c2ccccc2)nc2ccccc2c1=O | 0.15 |
| COC(=O)c1cc(OC)c(OC)cc1NC(=O)c1cccnc1 | 4.7 |
| CCCOc1c(Cl)cc(C(=O)NC)cc1OC | 12 |
| COC(=O)CC1C(=O)NCCN1C(=O)c1sc2ccccc2c1Cl (configuration not stated) | -9.23 |
| O=C(COC(=O)Cc1ccccc1F)Nc1ccc(Cl)cn1 | -6.09 |
| COc1ccc(S(=O)(=O)c2cnc3ccc(OC)cc3c2N2CCC3(CC2)OCCO3)cc1 | 9.48 |
| CCOc1ccc2ncc(S(=O)(=O)c3ccccc3)c(N3CCC4(CC3)OCCO4)c2c1 | -1.36 |
| Cc1ccc(N2C(=O)[C@@H]3[C@H](C2=O)C2c4ccccc4C=NN2[C@@H]3C(=O)c2ccc(Cl)cc2)cc1 (some centres not stated) | 8.72 |
| Cc1ccc(-n2cc(-c3ccc([N+](=O)[O-])cc3)[nH]c2=S)c(C)c1 | 3.47 |
| Cc1ccc(C(=O)CSc2ccccn2)cc1 | -3.3 |
| O=C(O)c1ccnc(SCC(=O)c2ccccc2)c1 | -4.56 |
| CCC(CC)C(=O)Nc1cc([N+](=O)[O-])ccc1Cl | 5.59 |
| O=C(CCCC(=O)OCC(Cl)=C(Cl)Cl)Nc1ccccc1F | -0.28 |
| CC(=O)N(c1ccc(Cl)cc1)c1cn(C(C)=O)c2ccccc12 | 11.9 |
| COC(=O)c1cn(C(=O)c2ccc(Cl)cc2)c2ccccc12 | -3.26 |
| O=Cc1[nH]c2ccccc2c1N(C(=O)CCl)c1ccc([N+](=O)[O-])cc1 | -1.28 |
| CC(=O)n1cc(-c2ccncc2)c2ccccc21 | 8.31 |
| CC(=O)n1cc(Nc2ccccc2C(=O)O)c2ccccc21 | -4.19 |
| CCOC(=O)c1ccccc1Nc1cn(C(C)=O)c2ccccc12 | 3.14 |
| COc1ccccc1N(C(=O)CCl)c1cn(C(C)=O)c2ccccc12 | 42.8 |
| CC(=O)n1cc(Nc2ccc([N+](=O)[O-])cc2)c2ccccc21 | 3.13 |
